Sampled rows, rich in hits. Any-hit rate of the full collection: about 2.4%.
PABP1 MLLE inh = blocks PAM2 peptide binding to the PABP1 MLLE domain; AID 588489; inhibition, % at 20 µM; GST-MLLE / FITC-PAM2 fluorescence polarization; 0.36% of 360,000 active; in the data active means inhibition above about 35%, passing the limit was not always enough;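 further: plate controls were DMSO wells with GST-MLLE for no effect and wells lacking GST-MLLE protein for full effect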
PfM18AAP inh-1 = blocks P. falciparum M18 aspartyl aminopeptidase | recombinant PfM18AAP, H-Glu-NHMec fluorogenic cleavage | inhibition, % at 7.35 µM | 1.2% of 290,000 active | AID 1822;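 active means inhibition above the campaign mean inhibition over all tested compounds plus 3 SD, cut at about 28% in these data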;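 further: 0% = plate median of test compound wells and 100% = 2 mM ZnCl2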
PERK inhibitor = inhibitors of human PERK kinase | Q9NZJ5 | CHO PERK-DD fusion, SEAP luminescence translation reporter | inhibition, % at 5.6 µM | 0.17% of 220,000 active | AID 1416;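 active means inhibition above the mean inhibition of all tested compounds plus 3 SD, set separately per screening campaign, cut at about 2.9% in these data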;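 further: PERK kinase domain activated by AP20187 dimerizer at 100 nM; 0% = DMSO with dimerizer and 100% = rapamycin at 8.4 µM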
eIF4H inh = inhibitors of RNA binding by human eIF4H; 0.94% of 290,000 active; eIF4H fluorescence polarization binding assay; AID 2012; Q15056; inhibition, % at 35 µM;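 further: calls also rest on retests at 20 µM and on dose response follow-up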
eIF4E-4G inh = blocks eIF4E binding to eIF4G. P63073+Q04637. TR-FRET eIF4E-eIF4GI(517-606) binding, 2 h. inhibition, % at 21.7 µM. 0.37% of 220,000 active;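 active means inhibition above about 30%, limit read from the data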;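 further: 0% = full FRET control wells and 100% = background wells lacking eIF4GI fragment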
PABP polyA inh = PABP-poly(A) binding inhibition; PABP-poly(A) RNA binding, fluorescence polarization; 1% of 290,000 active; inhibition, % at 35 µM;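 further: calls also rest on retests at 20 µM and on dose response follow-up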
PfM18AAP inh-2 = confirmation of Plasmodium falciparum M18 aspartyl aminopeptidase inhibitors; shares compounds with PfM18AAP inh-1; recombinant PfM18AAP, H-Glu-NHMec fluorogenic cleavage; 28% of 2,400 active; inhibition, % at 7.35 µM;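 active means mean inhibition over replicate wells above the hit cutoff set for the earlier primary screen, cut at about 29% in these data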;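 further: 0% = median of test compound wells and 100% = 2 mM ZnCl2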
CTSL1 confirm = counter-screen for PFM18AAP inhibitors: confirmation of human cathepsin L inhibitors | shares compounds with PfM18AAP inh-1 | purified cathepsin L1, Z-Leu-Arg-MCA fluorescence | inhibition, % at 5.96 µM | 2,400 tested, under 10 active | AID 2178;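 active means average inhibition across replicates above the hit cutoff set in the earlier primary screen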;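 further: 0% = median of test compound wells and 100% = Z-Phe-Ala-diazomethylketone 1 µM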
* = called active by the depositor; x = no result given. Unless noted, how the calls were made is not given here.

SMILES	PABP1 MLLE inh	PfM18AAP inh-1	PERK inhibitor	eIF4H inh	eIF4E-4G inh	PABP polyA inh	PfM18AAP inh-2	CTSL1 confirm
Oc1ccc(CCNc2c3ccccc3nc3ccccc23)cc1O	-5.8	74.0*	x	2.1	x	-9.6	64.1*	-1.9
CCCc1nc2oc3ccccc3c(=O)c2c(=O)n1CCCOC	0.0	0.1	-0.9	-0.4	5.0	1.1	x	x
Cc1ccc(O)c(Nc2c3ccccc3nc3ccccc23)c1	-0.6	42.7*	x	-0.8	x	2.9	-48.4	4.7
CCOc1ccccc1NC(=O)c1ccc2c(O)c(S(=O)(=O)c3ccccc3)c(=O)[nH]c2c1	14.1	x	x	x	x	x	x	x
Cc1ccc(C(=O)Cn2cncn2)cc1	-0.5	1.6	1.4	-8.8	2.5	-5.3	x	x
Nc1nnc(CC(=O)N/N=C\c2ccc(-c3cccc(Cl)c3)o2)s1	-30.6	7.9	0.9	-9.3	-1.1	-10.1	x	x
C[C@@H]1Cn2cnc(C(=O)NCC(=O)OC(C)(C)C)c2C(=O)N1	-10.2	x	x	x	x	x	x	x
Cc1[nH]c2ccccc2c1/C=N/Nc1ccc([N+](=O)[O-])cc1	-151.6	34.4*	0.5	-5.8	3.4	2.1	-41.0	2.1
Cc1cc(NO)nc(-c2ccc(Br)cc2)n1	-24.1	55.9*	0.8	-6.2	-0.6	4.0	31.6*	0.7
CC1(C2CCCC2)NC(=O)NC1=O (centres undefined)	5.7	x	x	x	x	x	x	x
Cc1c(N(C)S(=O)(=O)c2ccc(Cl)c(C(=O)NCC(C)(C)N3CCOCC3)c2)c(=O)n(-c2ccccc2)n1C	13.6	x	x	x	x	x	x	x
O=C(O)c1cccc(N/N=C/c2ccc(OC(F)(F)F)cc2)c1	16.4	11.0	x	-1.9	x	-1.2	x	x
Cc1nc2c(cc1C(=O)N/N=C/c1ccc(O)c(O)c1)c(=O)n(C)c(=O)n2C	-15.6	62.2*	0.4	-1.7	-0.6	-12.8	68.1*	-0.9
CC(=O)c1c(C)[nH]c(C(=O)NCCc2ccc(Cl)cc2)c1C	-3.2	60.6*	2.6	-4.1	-1.3	-3.5	-47.4	-1.2
Cc1[nH]n(-c2ccccc2)c(=O)c1C=Nc1ccc(S(=O)(=O)N=C(N)N)cc1	7.8	1.1	-0.3	-1.9	-1.1	2.2	x	x
CCNC(=S)NNc1nc(N2CCCCC2)nc(N2CCOCC2)n1	-98.8	44.0*	0.2	4.1	-4.2	0.5	20.4	-7.6
CCc1c(C)sc(NC(=O)c2cc(C)on2)c1C#N	17.8	11.7	0.1	4.9	-4.4	-4.4	x	x
Cc1cc2ccccc2n1CCNC(=O)C(C)(C)C	18.5	x	x	7.9	0.8	4.3	x	x
Cc1scc(C(=O)Nn2cnnc2)c1-c1ccccc1	9.8	63.6*	1.0	-18.2	-19.1	-15.6	60.2*	0.2
O=C(NCc1ccccc1Cl)c1ccc2sc([C@@H]3O[C@H](CO)[C@H](O)[C@H](O)[C@H]3O)nc2c1	24.1	x	x	x	x	x	x	x
Cc1ccc(C(=O)NC(=S)NNC(=O)CC#N)cc1	31.4	33.1*	0.9	-5.6	-5.6	-1.0	-29.8	0.1
Cc1nc2ccccc2c(=O)n1/N=C/c1ccc(O)c(O)c1O	25.7	46.7*	x	89.5*	x	86.9*	5.8	4.6
COc1ccc(S(=O)(=O)NNc2nc(C)cc(C)n2)cc1[N+](=O)[O-]	19.0	62.2*	x	-6.6	x	-1.8	39.0*	-4.1
Cc1cc(=O)[nH]c(N/N=C/c2ccc(O)c(O)c2)n1	-22.8	45.0*	x	6.0	x	7.3	21.3	8.0
Cn1c(-c2ccc(Cl)nc2)nc2ccccc21	1.6	33.6*	x	-2.0	x	13.5	-51.1	-2.8
SMILES	PABP1 MLLE inh	PfM18AAP inh-1	PERK inhibitor	eIF4H inh	eIF4E-4G inh	PABP polyA inh	PfM18AAP inh-2	CTSL1 confirm
Cc1cc(O)c(N)c(C)c1Cl	15.9	50.1*	0.7	-5.6	-3.5	-0.8	67.8*	-0.7
CCOC(=O)C1CCCN(C(=O)Cn2sc3nc(C)cc(C)c3c2=O)C1 (centres undefined)	18.0	59.2*	1.6	-4.3	-3.5	3.2	23.5	-3.8
CC(=O)Oc1ccc2occ(/C=N/c3cc(=O)[nH]c(=S)[nH]3)c(=O)c2c1	35.7	34.9*	0.4	35.9	-12.1	43.9	11.4	-7.5
O=C(NNc1ccc([N+](=O)[O-])cc1[N+](=O)[O-])C1C2CCCCC21 (centres undefined)	-13.2	5.6	1.5	-1.2	-1.9	3.8	x	x
Nc1c(C(=O)Nc2ccc(F)cc2)sc(=S)n1-c1ccccc1F	28.5	48.4*	0.6	3.2	0.1	-6.9	-6.0	-0.5
O[C@@H]1CN(Cc2cccs2)[C@@H](c2ccc(Cl)cc2)C[C@H]1n1cc(-c2ccc(F)cc2)nn1	15.8	x	x	x	x	x	x	x
CC(=O)NS(=O)(=O)c1ccc(NC(=O)c2ccc3c(c2)C(=O)N(CCC(C)C)C3=O)cc1	-5.1	1.8	0.6	-9.4	16.5	-9.4	x	x
C/C=C/C=C\C(=O)Nc1cccc(C2=NOC3(C2)C[C@H](C(N)=O)N(C(=O)/C=C/C)C3)c1 (some centres undefined)	10.4	x	x	-2.3	1.4	4.7	x	x
O=C(NCCc1ccccc1)C1CCC(=O)N1C1CCCC1 (centres undefined)	-11.5	-10.3	x	-7.8	x	-7.4	x	x
CCC(C)[C@H](NC(=O)C1CC(=O)N(c2ccc3c(c2)OCCO3)C1)C(=O)NC1CCCC1 (some centres undefined)	-5.0	1.3	x	12.3	x	5.1	x	x
O=C1CCN(Cc2ccc([N+](=O)[O-])cc2)CCN1[C@H](CO)c1ccccc1	-6.1	-2.1	x	5.2	x	6.7	x	x
NNc1nnc2c3cc(F)ccc3n(CCc3ccccc3)c2n1	-6.2	44.0*	x	-2.8	x	-3.7	3.0	5.9
CCOc1ccc(C(=O)Nc2cc3c(cc2N2CCCC2)n(CC)c(=O)n3CC)cc1OCC	2.0	19.0	x	-7.4	x	3.9	x	x
Cn1c(N)c(C(=O)N/N=C/c2ccccc2)sc1=S	-8.2	33.5*	-0.6	-4.2	2.1	-5.5	-34.8	1.9
CCC(C)(C)n1nnnc1C(C(C)C)N(Cc1cccnc1)Cc1ccco1 (centres undefined)	-9.9	-1.4	0.3	-3.8	0.0	-11.7	x	x
S=c1nc(-c2ccccc2)[nH]n1-c1ccccc1	29.8	19.0	0.5	-0.9	-8.0	2.3	x	x
Oc1ccc(/C=N/n2cnn(Cc3ccccc3Cl)c2=S)c(O)c1	24.0	38.6*	1.4	-3.1	0.8	-3.7	-12.1	0.9
Oc1c(/C=N/c2ncn[nH]2)ccc2ccccc12	8.0	63.7*	0.7	8.7	6.4	5.6	52.1*	-4.1
Oc1ccc(/C=N/Nc2ccc(Cl)nn2)cc1O	5.2	47.3*	x	-4.7	x	4.3	18.4	4.1
NC(=O)N/N=C/c1coc2ccc(O)cc2c1=O	13.8	66.0*	2.5	4.0	0.5	13.1	56.6*	-3.2
CCCCC(=O)NNC(=S)NC(=O)c1ccc(C)cc1	20.2	45.6*	1.5	7.9	-1.6	5.0	-28.5	0.5
COC(=O)c1cc2ccccn2c2c(C(=O)OC)c(C(=O)OC)cc1-2	8.8	1.1	-1.4	1.3	-6.1	15.1	x	x
Oc1ccc(/C=N/N2CCCCC2)c(O)c1O	36.0	48.1*	x	55.2	x	44.7	1.4	-8.1

Compound activity as filed in PubChem.
